Assay results reported in the supplement of paper PMC8866396.
Where a name gives a salt, the structure may show the parent alone. ± gives the standard deviation of the averaged measurements.

Tests used:
IL-6-GFP PC-9GR = test: cell viability (CCK-8 OD) relative to DMSO control (fraction of control); higher = more viable cells; conditions: compound concentration: 10 uM; treatment time: 48 h
In short: (§1)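 PC-9 and PC-9GR lung cancer cells carrying a lentiviral construct that overexpresses IL-6-GFP were seeded in 96-well plates at 3000 cells/well. Every compound in a purchased 510-compound library was applied at a final 10 μM for 48 h, and a parallel set of plates was kept for GFP imaging. Cell viability was read by CCK-8 absorbance, taking each well's optical density as a ratio to the vehicle control well. Two independent replicates were run.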

IL-6-GFP PC-9 = test: as above; conditions: compound concentration: 10 uM; treatment time: 48 h
In short: as §1

SMILES | cell viability (IL-6-GFP PC-9GR) | cell viability (IL-6-GFP PC-9)
CC1(C)OC2CC3C4CCC5=CC(=O)C=CC5(C)C4(F)C(O)CC3(C)C2(C(=O)CO)O1 (stereo unspecified) [Triamcinolone Acetonide] | 1.15 ± 0.023 | 0.9016 ± 0.0065
OCC1OC(c2ccc(Cl)c(Cc3ccc(OC4CCOC4)cc3)c2)C(O)C(O)C1O (stereo unspecified) | 1.05 ± 0.13 | 0.905 ± 0.058
OCC1OC(OCC2OC(O)C(O)C(OC3OC(CO)C(O)C(OC4OC(CO)C(O)C(OC5OC(COC6OC(CO)C(O)C(O)C6O)C(O)C(OC6OC(CO)C(O)C(O)C6O)C5O)C4O)C3O)C2O)C(O)C(O)C1O (stereo unspecified) [Lentinan] | 0.121 ± 0.32 | 1.276 ± 0.0043
CC1CC2C3CCC4=CC(=O)C=CC4(C)C3(F)C(O)CC2(C)C1(O)C(=O)CO (stereo unspecified) [Dexamethasone (DHAP)] | 1.08 ± 0.058 | 0.732 ± 0.072
O=NN(CCCl)C(=O)NCCCl [Carmustine] | 1.21 ± 0.32 | 1.26 ± 0.063
COC1CC2CCC(C)C(O)(O2)C(=O)C(=O)N2CCCCC2C(=O)OC(C(C)CC2CCC(OP(C)(C)=O)C(OC)C2)CC(=O)C(C)/C=C(\C)C(O)C(OC)C(=O)C(C)CC(C)/C=C/C=C/C=C/1C (stereo unspecified) [Ridaforolimus (Deforolimus, MK-8669)] | 1.15 ± 0.22 | 0.571 ± 0.42
COc1c(-c2ccc3cc(NS(C)(=O)=O)ccc3c2)cc(-n2ccc(=O)[nH]c2=O)cc1C(C)(C)C [Dasabuvir(ABT-333)] | 0.7838 ± 0.0059 | 0.9253 ± 0.0086
Cc1ccc(Cl)c(Nc2ccccc2C(=O)[O][Na])c1Cl [Meclofenamate Sodium] | 0.983 ± 0.054 | 1.02 ± 0.11
COc1cc2c(Oc3ccc4[nH]c(C)cc4c3F)ccnc2cc1OCC1(N)CC1.Cl.Cl [Anlotinib (AL3818) dihydrochloride] | 0.463 ± 0.024 | 0.575 ± 0.056
CC1CC2C3CCC4=CC(=O)C=CC4(C)C3(Cl)C(O)CC2(C)C1(OC(=O)c1ccco1)C(=O)CCl (stereo unspecified) [Mometasone furoate] | 1.12 ± 0.11 | 0.93 ± 0.076
C=CC(=O)N1CCCC(n2nc(-c3ccc(Oc4ccccc4)cc3)c3c(N)ncnc32)C1 (stereo unspecified) | 0.572 ± 0.048 | 0.509 ± 0.18
COc1nc(N)nc2c1ncn2C1OC(CO)C(O)C1O (stereo unspecified) [Nelarabine] | 1.12 ± 0.017 | 0.758 ± 0.029
CCCCOc1ccc(CC(=O)NO)cc1 [Bufexamac] | 1.2 ± 0.39 | 0.928 ± 0.073
Cc1nnc(C(C)C)n1C1CC2CCC(C1)N2CCC(NC(=O)C1CCC(F)(F)CC1)c1ccccc1 (stereo unspecified) [Maraviroc] | 1.3 ± 0.033 | 0.945 ± 0.17
C1N2CN3CN1CN(C2)C3 [Methenamine] | 1.09 ± 0.19 | 0.9499 ± 0.009
CC(=O)OC12COC1CC(O)C1(C)C(=O)C(O)C3=C(C)C(OC(=O)C(O)C(NC(=O)OC(C)(C)C)c4ccccc4)CC(O)(C(OC(=O)c4ccccc4)C21)C3(C)C.O.O.O (stereo unspecified) [Docetaxel Trihydrate] | 0.528 ± 0.15 | 0.631 ± 0.044
CC1=NN(c2ccc(C)c(C)c2)C(=O)/C1=N\Nc1cccc(-c2cccc(C(=O)O)c2)c1O.NCCO.NCCO [Eltrombopag Olamine] | 1.23 ± 0.034 | 0.966 ± 0.02

SMILES | cell viability (IL-6-GFP PC-9GR) | cell viability (IL-6-GFP PC-9)
COc1ccc2cc(C(C)C(=O)O)ccc2c1 (stereo unspecified) [Naproxen] | 1.5 ± 0.37 | 1.08 ± 0.16
O=C(O)c1cc(O)c(O)c(O)c1 [Gallic acid] | 0.792 ± 0.22 | 0.369 ± 0.14
CC12CCC(CC1)C(C)(C)O2 [Eucalyptol] | 1.29 ± 0.37 | 1.33 ± 0.048
Cc1cc(Nc2ncc(Cl)c(Nc3ccccc3S(=O)(=O)C(C)C)n2)c(OC(C)C)cc1C1CCNCC1 [Ceritinib (LDK378)] | 0.091 ± 0.015 | 0.0667 ± 0.041
CC(C(=O)O)c1cccc(C(=O)c2ccccc2)c1 (stereo unspecified) [Ketoprofen] | 1.64 ± 0.37 | 1.02 ± 0.11
O=C1Nc2ccccc2/C1=C1\Nc2ccccc2C1=O [Indirubin] | 1.28 ± 0.29 | 0.916 ± 0.059
COC1CC2CCC(C)C(O)(O2)C(=O)C(=O)N2CCCCC2C(=O)OC(C(C)CC2CCC(OC(=O)C(C)(CO)CO)C(OC)C2)CC(=O)C(C)/C=C(\C)C(O)C(OC)C(=O)C(C)CC(C)/C=C/C=C/C=C/1C (stereo unspecified) | 0.524 ± 0.54 | 0.698 ± 0.12
CC(=O)OC1CCC2(C)C(CCC3(C)C2C(=O)C=C2C4C(C)C(C)CCC4(C)CCC23C)C1(C)C(=O)O (stereo unspecified) | 0.941 ± 0.28 | 1.09 ± 0.16
COC(=O)/C=C/C(=O)OC [Dimethyl Fumarate] | 1.13 ± 0.16 | 1.33 ± 0.26
CC1CC2C(C(O)CC3(C)C2CCC3(O)C(=O)COC(=O)CCC(=O)O)C2(C)C=CC(=O)C=C12 (stereo unspecified) [Methylprednisolone hemisuccinate] | 0.848 ± 0.037 | 0.911 ± 0.24
C=CC(=O)Nc1cc(Nc2nccc(-c3cn(C)c4ccccc34)n2)c(OC)cc1N(C)CCN(C)C [Osimertinib (AZD9291)] | 0.225 ± 0.073 | 0.372 ± 0.059
Cc1coc2c1C(=O)C(=O)c1c-2ccc2c1CCCC2(C)C [Tanshinone IIA] | 1.37 ± 0.095 | 0.705 ± 0.19
CCOC(=O)c1ccc(C#Cc2ccc3c(c2)C(C)(C)CCS3)nc1 [Tazarotene] | 1.32 ± 0.14 | 1.15 ± 0.041
Cc1ccc(Nc2nccc(N(C)c3ccc4c(C)n(C)nc4c3)n2)cc1S(N)(=O)=O.Cl | 0.886 ± 0.13 | 0.532 ± 0.1
COc1nc2ccc(Br)cc2cc1C(c1ccccc1)C(O)(CCN(C)C)c1cccc2ccccc12.O=C(O)/C=C/C(=O)O (stereo unspecified) [Bedaquiline fumarate] | 1.18 ± 0.17 | 1.15 ± 0.067
CC1(C)CCC(CN2CCN(c3ccc(C(=O)NS(=O)(=O)c4ccc(NCC5CCOCC5)c([N+](=O)[O-])c4)c(Oc4cnc5[nH]ccc5c4)c3)CC2)=C(c2ccc(Cl)cc2)C1 [Venetoclax (ABT-199, GDC-0199)] | 0.907 ± 0.17 | 1.03 ± 0.15
